Results as given in PubChem BioAssay (NCATS).
Records with an inconclusive call do not appear. Activity calls are given as the source filed them. Unless noted, calls come from the whole dose curve; as a rule, active = well fitted curve in the direction sought with a large enough effect; inconclusive = small, poorly fitted or top-dose-only effect, or another doubt; inactive = no such curve, though single readings can be large; an effect the other way counts as inactive or inconclusive.

Assays:
[1] = qHTS for differential inhibitors of proliferation of Plasmodium falciparum line 7G8 (AID 1815); details: Plasmodium falciparum 7G8 proliferation inhibition; series mostly up to 28.7 µM;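 note: parasite growth measured after three days of incubation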; note: potency is the fitted concentration of half-maximal effect
[2] = qHTS for differential inhibitors of proliferation of Plasmodium falciparum line GB4 (AID 1816); details: Potency: Plasmodium falciparum GB4 proliferation inhibition; series mostly up to 28.7 µM;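 note: parasite growth measured after 72 h incubation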; note: potency is the fitted concentration of half-maximal effect
[3] = qHTS for differential inhibitors of proliferation of Plasmodium falciparum line 3D7 (AID 1876); note: potency is the fitted concentration of half-maximal effect; details: P. falciparum 3D7 proliferation inhibition; series mostly up to 28.7 µM
[4] = qHTS for differential inhibitors of proliferation of Plasmodium falciparum line D10 (AID 1877); details: series mostly up to 28.7 µM;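 note: parasites grown with compound for 72 h before DNA staining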; note: potency is the fitted concentration of half-maximal effect
[5] = qHTS for differential inhibitors of proliferation of Plasmodium falciparum line W2 (AID 1883); details: Potency: Plasmodium falciparum W2 proliferation inhibition; series mostly up to 28.7 µM;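 note: parasites grown with compound for 72 h before lysis and staining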; note: potency is the fitted concentration of half-maximal effect
[6] = qHTS for differential inhibitors of proliferation of Plasmodium falciparum line HB3 (AID 1886); details: Potency: Plasmodium falciparum HB3 proliferation inhibition; series mostly up to 28.7 µM;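 note: parasites grown with compound for 72 h before SYBR Green readout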; note: potency is the fitted concentration of half-maximal effect
[7] = target: Ferritin light chain (Equus caballus) (UniProt P02791); assay: qHTS Validation Assay for Identification of Novel General Anesthetics (AID 2323); details: horse apoferritin, anesthetic-site fluorescent probe displacement; series mostly up to 76.9 µM
Ferritin light chain (Equus caballus), sequence (P02791 2-175 limits assumed): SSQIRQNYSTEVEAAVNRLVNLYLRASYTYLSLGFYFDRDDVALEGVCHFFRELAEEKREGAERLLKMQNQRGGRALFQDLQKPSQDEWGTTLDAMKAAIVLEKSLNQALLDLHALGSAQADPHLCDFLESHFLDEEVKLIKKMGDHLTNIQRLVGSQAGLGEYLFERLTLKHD
How it was run: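 Competitive displacement of the profluorescent anesthetic 1-AMA (50% saturated, PBS) from 10 uM apoferritin, 10 min, room temperature. Activity is normalized 380/535 nm fluorescence; concentration-response fitted with a four-parameter Hill equation.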

[8] = target: RecQ-like DNA helicase BLM (Homo sapiens) (UniProt P54132); assay: qHTS Validation Assay for Inhibitors of Bloom's syndrome helicase (BLM) (AID 2364); details: BLM helicase DNA unwinding, fluorescence, in vitro; series mostly up to 57.1 µM; note: potency is the fitted concentration of half-maximal effect
RecQ-like DNA helicase BLM (Homo sapiens), sequence (P54132 whole entry, looked up): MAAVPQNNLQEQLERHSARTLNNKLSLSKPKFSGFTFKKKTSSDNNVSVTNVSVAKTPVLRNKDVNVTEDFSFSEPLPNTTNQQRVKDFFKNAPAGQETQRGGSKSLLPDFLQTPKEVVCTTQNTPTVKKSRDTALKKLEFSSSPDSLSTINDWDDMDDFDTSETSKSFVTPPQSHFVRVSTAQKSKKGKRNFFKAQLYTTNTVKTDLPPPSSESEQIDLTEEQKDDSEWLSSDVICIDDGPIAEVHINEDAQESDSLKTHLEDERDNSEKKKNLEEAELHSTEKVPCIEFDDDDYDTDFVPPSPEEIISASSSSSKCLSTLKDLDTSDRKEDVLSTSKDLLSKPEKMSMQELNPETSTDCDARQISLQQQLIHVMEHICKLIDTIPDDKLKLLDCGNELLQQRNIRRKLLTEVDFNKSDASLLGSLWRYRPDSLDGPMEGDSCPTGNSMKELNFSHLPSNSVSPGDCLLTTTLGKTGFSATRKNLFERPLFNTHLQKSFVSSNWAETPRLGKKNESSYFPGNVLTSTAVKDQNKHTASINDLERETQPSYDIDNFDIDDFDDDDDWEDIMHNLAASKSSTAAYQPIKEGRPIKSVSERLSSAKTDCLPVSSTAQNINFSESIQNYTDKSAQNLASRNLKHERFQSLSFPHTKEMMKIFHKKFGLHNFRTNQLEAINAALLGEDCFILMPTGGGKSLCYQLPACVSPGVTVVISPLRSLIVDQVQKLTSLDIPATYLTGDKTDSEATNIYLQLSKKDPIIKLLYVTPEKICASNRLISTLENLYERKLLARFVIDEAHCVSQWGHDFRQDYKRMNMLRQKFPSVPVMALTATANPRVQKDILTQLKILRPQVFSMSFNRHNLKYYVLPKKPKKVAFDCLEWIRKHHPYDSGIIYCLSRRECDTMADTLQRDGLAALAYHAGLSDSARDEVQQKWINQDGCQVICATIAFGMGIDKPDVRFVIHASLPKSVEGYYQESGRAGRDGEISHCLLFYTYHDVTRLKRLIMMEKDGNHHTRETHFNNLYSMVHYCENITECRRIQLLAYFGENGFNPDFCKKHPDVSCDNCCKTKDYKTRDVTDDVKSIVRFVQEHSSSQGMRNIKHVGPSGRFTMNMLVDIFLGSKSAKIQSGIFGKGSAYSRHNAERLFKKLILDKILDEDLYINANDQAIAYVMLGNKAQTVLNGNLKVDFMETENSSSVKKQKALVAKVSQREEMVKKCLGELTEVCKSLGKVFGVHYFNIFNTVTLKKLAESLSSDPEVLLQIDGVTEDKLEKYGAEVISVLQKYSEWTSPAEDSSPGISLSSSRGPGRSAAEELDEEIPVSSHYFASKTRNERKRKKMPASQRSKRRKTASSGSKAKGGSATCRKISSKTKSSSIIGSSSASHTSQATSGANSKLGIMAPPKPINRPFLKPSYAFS
How it was run: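 BLM 50 nM in 25 mM Tris-HCl pH 8.0, 5 mM NaCl, 2 mM MgCl2, 1 mM DTT, 0.01% Tween-20, 2.5 ug/ml poly(dI-dC); 15 min cpd preinc, RT. Start: 200 nM forked DNA + 2 mM ATP (final). TAMRA read, 2 reads 2 h apart.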

[9] = qHTS Assay for Identification of Small Molecule Inducers of Hypoxia Response (AID 2120; active = well fitted curve in the direction sought with a large enough effect in the signal ratio, with a control signal flat, not every such curve was filed as active; the % refers to the signal ratio); details: hypoxia response reporter cells, beta-lactamase ratio readout; series mostly up to 104 µM
How it was run: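 HRE-bla ME-180, 2500 cells/well, 0.5% dialyzed FBS medium; cpd titration, 17 h 37 degrees C; CCF4 2.5 h RT; Ex 405, Em 460/530 ratio -> %Activity, AC50.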

[10] = qHTS Assay for Modulators of Human Peripheral Myelin Protein 22 (PMP22) Expression/Activity (AID 1967; active = well fitted curve in the direction sought with a large enough effect in the signal ratio; the % refers to the signal ratio); details: Cell-based PMP22 reporter, dual-color luciferase ratio, 0% = compound-free control cells, mouse Pmp22 promoter in mouse Schwann cells; series mostly up to 115 µM
How it was run: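 Readout is the corrected green/red luminescence ratio after 24 h compound exposure, normalised to untreated cells (0%). Engineered MSC80 mouse Schwann cells express green luciferase from the mouse Pmp22 promoter and red luciferase from EF-alpha as internal control.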

Measured: Potency

C[N+](C)(C)CCCCCC[N+](C)(C)C
not listed: [9] | [10]
inactive: all other assays above

CC(C)NCC(O)COc1cccc2[nH]ccc12 (stereo not drawn)
inactive: [7]

COC(=O)[C@@H]1[C@H]2C[C@H]3c4[nH]c5ccccc5c4CCN3C[C@@H]2CC[C@@H]1O
inactive: [7] | [8]

CCN1CCC[C@H]1CNC(=O)c1cc(S(N)(=O)=O)ccc1OC
not listed: [8] | [9] | [10]
inactive: all other assays above

CCN(CC)C(=O)c1ccc(O)c(OC)c1
not listed: [8] | [9] | [10]
inactive: all other assays above

O=c1[nH]cnc2c1ncn2[C@H]1CC[C@@H](CO)O1
inactive: [9]

O=C1NCC2(CCN(CCc3ccccc3)CC2)O1
inactive: [1] | [3] | [4] | [6] | [10] | [7]

Clc1ccc(Cn2c(CN3CCCC3)nc3ccccc32)cc1
active: [1] 7.08 µM | [2] 10 µM | [3] 11.2 µM | [5] 5.62 µM | [6] 11.2 µM

CC/C(=C(\c1ccccc1)c1ccc(OCCN(C)C)cc1)c1ccccc1
active: [1] 8.91 µM | [2] 12.6 µM | [3] 11.2 µM | [4] 11.2 µM | [5] 7.94 µM | [6] 11.2 µM
inactive: [7]

CC(=O)CCCCn1c(=O)c2c(ncn2C)n(C)c1=O
not listed: [9] | [10]
inactive: all other assays above

COc1cccc(-c2cc(=O)c3ccccc3o2)c1N
active: [5] 12.6 µM
inactive: [7]

CCCNC(=O)NS(=O)(=O)c1ccc(Cl)cc1
not listed: [10]
inactive: all other assays above

CC(=O)N[C@@H](CS)C(=O)O
not listed: [8] | [9] | [10]
inactive: all other assays above

CC(=O)c1ccc(S(=O)(=O)NC(=O)NC2CCCCC2)cc1
not listed: [8] | [9] | [10]
inactive: all other assays above

CCN(CC)CCNC(=O)c1ccc(N)cc1
not listed: [8] | [9] | [10]
inactive: all other assays above

O=c1cc(-c2ccc(O)cc2)oc2cc(O)cc(O)c12
active: [1] 11.2 µM | [2] 14.1 µM | [3] 12.6 µM | [5] 10 µM | [6] 11.2 µM
inactive: [8]

O=C(O)c1cc(O)c2c(c1)C(=O)c1cccc(O)c1C2=O
inactive: [9]

O=C(O)CCc1nc(-c2ccccc2)c(-c2ccccc2)o1
inactive: [7] | [8]

CC1=C(/C=C/C(C)=C/C=C/C(C)=C/C(=O)Nc2ccc(O)cc2)C(C)(C)CCC1
active: [1] 3.55 µM | [2] 6.31 µM | [3] 11.2 µM | [4] 12.6 µM | [5] 3.98 µM | [6] 12.6 µM

O=C(O)Cc1cccc2ccccc12
inactive: [9]

O=c1c(-c2ccc(O)cc2)coc2cc(O)ccc12
not listed: [8] | [9] | [10]
inactive: all other assays above

NC(N)=Nc1nc(CSCC/C(N)=N/S(N)(=O)=O)cs1
not listed: [8] | [9] | [10]
inactive: all other assays above

CC1(C)CCC2=C(O1)c1ccccc1C(=O)C2=O
active: [1] 3.55 µM | [2] 3.98 µM | [3] 10 µM | [4] 11.2 µM | [5] 7.08 µM | [6] 12.6 µM | [8] 25.1 µM

CN(C)CCC(c1ccccc1)c1ccccn1 (stereo not drawn)
inactive: [3] | [4] | [6] | [7] | [8]
active: [2] 5.62 µM | [5] 3.55 µM

O=C1NC(=O)C(c2ccccc2)(c2ccccc2)N1
not listed: [8] | [9] | [10]
inactive: all other assays above

CCN(CC)CCOC(=O)c1ccc(N)cc1
inactive: [1] | [2] | [3] | [4] | [6] | [7]

NCCS
not listed: [8] | [9] | [10]
inactive: all other assays above

COc1ccccc1N1CCN(CCCNc2cc(=O)n(C)c(=O)n2C)CC1
inactive: [1] | [7]
active: [3] 10 µM | [5] 10 µM

Cc1cccc(C)c1OCC(C)N (stereo not drawn)
active: [1] 12.6 µM | [2] 12.6 µM | [5] 7.94 µM
inactive: [3] | [4] | [6] | [8]

CCCCC1C(=O)N(c2ccccc2)N(c2ccccc2)C1=O
inactive: [9]
active: [2] 14.1 µM | [3] 11.2 µM | [5] 11.2 µM
